From ChEMBL document CHEMBL4513146, “CO-ADD screening of Karazin Kharkiv National University (Ukraine) compounds” come the findings set out here.

SMILES strings stand for the structures. Among all 23,000 compounds or so, about 30 (0.1%) showed an effect of 50% or more. This excerpt belongs to a sample that is enriched for strong results. Entries with a potency or affinity are not part of this list.

This assay has as its system Pseudomonas aeruginosa. To be noted: Concentration 32 ug.mL-1;; ASSAY_TEST Inhibition of Bacterial Growth; detection method Absorption (OD600); MEDIA CAMHB; plate type 384well; NBS; CORNING #3640; time 18 hr.
Turning to `COc1ccc(-c2cc3c4nn(CC(=O)Nc5ccc(F)cc5)c(=O)n4ccn3n2)cc1`, the Inhibition is recorded as -1.39%.

As for `O=C(CSc1nnc2c(=O)n(Cc3ccc(F)cc3)ccn12)NC1CCCC1`, the Inhibition worked out at 8.47%.

As for `Cc1ccc(Oc2nccn3c(=O)n(CC(=O)Nc4ccc(Cl)cc4F)nc23)cc1`, the Inhibition worked out at 0.79%.

In the case of `Cc1cccc(N(Cc2ccc(F)cc2)S(=O)(=O)c2cccn3c(C)nnc23)c1`, the Inhibition was found to be 11.57%.

As for `COc1cccc(CSc2nnc3c(=O)n(-c4ccc(Br)cc4)ccn23)c1`, the Inhibition worked out at 16.71%.

As to `Cc1ccccc1Oc1nccn2c(=O)n(CC(=O)Nc3ccc(Cl)c(Cl)c3)nc12`, the Inhibition is on record as 3.97%.

Consider `O=C(Cn1nc2c(Sc3ccccc3)nccn2c1=O)Nc1ccc(Br)cc1F`, for which the Inhibition stood at 11.79%.

For the compound `COc1ccc(CNC(=O)CCc2nnc3c4cc(-c5ccc(Cl)cc5)nn4ccn23)cc1OC`, the Inhibition is recorded as 9.37%.

With `O=C(Cn1nc2c(Sc3ccccc3)nccn2c1=O)Nc1ccc2c(c1)OCCO2`, the Inhibition came out at 17.83%.

By Inhibition is commonly meant the change of the read-out against control, counted positive when it falls.
